Measured values published in PubChem BioAssay (NCI).
This is part of a sample that, as a whole, favours compounds with a hit. Of some 83,000 tested, about 20% had one in any assay.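 Compound tested at a single concentration for 48 hours in 96-well plates; a percent growth value below 10 was scored as active.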 Values without a mark were called inactive. Activity calls are given as the source filed them.

What was measured:
Experiment in all cases: NCI-60 one-dose screen, 48 h (100 = growth as untreated, 0 = no growth, -100 = all killed)
Conditions in all cases: 10 µM unless noted
[1] = system: SR leukemia
[2] = system: RPMI-8226 leukemia
[3] = system: OVCAR-8 ovarian
[4] = system: OVCAR-5 ovarian
[5] = system: OVCAR-4 ovarian
[6] = system: SK-OV-3 ovarian
[7] = system: IGROV1 ovarian
[8] = system: HS 578T breast
[9] = system: NCI/ADR-RES ovarian

Compound | growth [1] | growth [2] | growth [3] [%] | growth [4] [%] | growth [5] | growth [6] | growth [7] | growth [8] | growth [9]
COc1ccc([C@@H]2C(=O)N(c3cc(OC)c(OC)c(OC)c3)[C@H]2c2ccc(OC)c(O)c2)cc1 | 20% | 13.1% | 10.6 | 32.4 | 58.9% | 30.3% | 22.5% | 14.9% | 13.6%
CN1CC[C@@H]2[C@@]3(C)CC[C@H](O)C(C)(C)[C@@H]3CC[C@@]2(C)[C@]2(C)CC[C@@]3(CO)CCC(C)(C)C[C@@H]3C12 (stereo partly drawn) | 30.2% | 74.6% | 97.2 | 91.7 | 96.7% | 108% | 94.8% | 79.2% | 96.8%
COc1ccc(/C=N/NC(=O)c2c(N)nn(C)c2Nc2ccccc2)cc1Oc1ccccc1 | 87.8% | 82.1% | 87.7 | 92.4 | 92.2% | 112% | 93.5% | 93.6% | 92.6%
C#Cc1nc(/C=C/C(=O)NO)cs1 | -42.9% (active) | -6.82% (active) | 21 | 42.3 | -24.9% (active) | 95.6% | -71.5% (active) | 56% | -6.26% (active)
O=S1SC(c2ccccc2)=NN1c1cc(F)cc(F)c1 (stereo not drawn) | 19.3% | 11.5% | 35.5 | 93.8 | 49.3% | 24.8% | 53.8% | 61.9% | 53.4%
C1=CC(c2nn3c(-c4ccccc4)nnc3s2)=Cc2ccccc2O1 | 11.9% | 35.6% | 65.5 | 87.6 | 73.7% | 106% | 64.3% | 61.1% | 85.2%
CC/C(=C(/c1ccc(Cl)cc1)c1ccc(OCCN)cc1)c1ccccc1 | 0.24% (active) | 89.8% | 100 | 119 | 99.3% | 119% | 96.8% | 90.3% | 99.9%
Cn1c2nc3ccccc3c-2cc2ccccc21 | 18.7% | 54.9% | 32.8 | 48 | 50% | 48.9% | -10.8% (active) | 55.9% | 42.6%
NC(=O)c1ncn2c(=O)n(CCF)nnc12 | 35.3% | 44% | 38.3 | 85.1 | 58% | 17.3% | 70.3% | 103% | 50.6%
Cc1cc(=O)[nH]c(O)c1C#N | 99.3% | -72% (active) | 102 | 97.2 | 98.3% | 106% | 103% | 116% | 106%
CNC(=O)c1cc(Oc2ccc3c(c2)sc2nc(-c4ccc(N(C)C)cc4)cn23)ccn1 | 13.2% | 6.21% (active) | 14 | 39.4 | 70.7% | 49.2% | 21.5% | 44.1% | 0.629% (active)
CC(C)(C)OC(=O)Nc1ccc(-c2cccc(Oc3ccc4nnc(Cl)n4n3)c2)cc1 | 36% | 43.2% | 71.3 | 100 | 63.7% | 95.5% | 98.8% | 94.5% | 70.8%
C#CCOc1ccc(/C=N/Nc2nc(-c3ccc(OC)cc3)cs2)cc1 | 47% | 53.3% | 84.9 | 104 | 53.1% | 99.6% | 96.6% | 94% | 89.6%
CCc1cccc2c3c(sc12)C(c1ccc(F)cc1)C(C#N)=C(/N=C/c1ccc(Cl)cc1)O3 (stereo not drawn) | 18.8% | 21.5% | 13.6 | 29.1 | 80.6% | 42.6% | 29.9% | -1.77% (active) | 7.87% (active)
Cc1[nH]c(C(=O)Nc2ccc(S(=O)(=O)N3CCCCC3)cc2OCCOCCOCCOCCOCCOCCOCCOCCOCCOc2cc(S(=O)(=O)N3CCCCC3)ccc2NC(=O)c2[nH]c(C)c3c2CCCCC3=O)c2c1C(=O)CCCC2 | 10.9% | 10.6% | 13.6 | 48.6 | 12.5% | -42.5% (active) | 6.25% (active) | -17% (active) | 85.3%
CN1CCN(CC#CCn2c3c(c4ccccc42)C[C@]2(C)[C@H]4CC=C5[C@@H]6CC(C)(C)CC[C@]6(C(=O)N6CCOCC6)CC[C@@]5(C)[C@]4(C)CC[C@H]2C3(C)C)CC1 | -4.82% (active) | 45.5% | 84.8 | 87.2 | 88.1% | 103% | 77.6% | 91.3% | 76.8%
O=C(N/N=C/c1cc2ccccc2nc1Cl)c1cc(-c2nc3ccccc3[nH]2)nc2ccccc12 | 83.6% | 82.7% | 96.3 | 106 | 86.3% | 106% | 87.5% | 108% | 93.3%
CC[C@]12C=CCN3CC[C@@]4(c5ccc(OC)cc5N(C)[C@H]4[C@@](O)(C(=O)OC)[C@@H]1OC(=O)CCN1CCc4ccccc4C1)[C@@H]32 | 82.2% | 78.4% | 94.9 | 96.3 | 91.2% | 103% | 81.5% | 92% | 80.5%
O=C(Nc1ccc(Cl)c(C(F)(F)F)c1)Nc1ccc2oc(=O)ccc2c1 | 45.6% | -1.56% (active) | 43.4 | 75.6 | 43.3% | 81% | 30.7% | 83.1% | 19.6%
COc1cccc(N2CCN(C3=C(Cl)C(=O)c4ncccc4C3=O)CC2)c1 | 4.42% (active) | 55.8% | 82.8 | 124 | 80.5% | 93.8% | 80.8% | 84.4% | 81.9%
CSc1ccc(C(=NNS(=O)(=O)c2ccc(C)cc2)c2ccc(Cl)cc2)cc1 | 114% | 97.8% | 99.5 | 94.3 | 102% | 111% | 96.8% | 101% | 98.2%
CCOC(=O)Nc1ccc2c(ccn2C(=O)c2cccc(F)c2)c1 | 16.8% | 24.6% | 43.9 | 60.5 | 68.8% | 55.3% | 45.4% | 39.1% | 19.8%
O=C1C(SCc2ccccc2)=C(Cl)CN1c1ccc(Cl)cc1 | 1.35% (active) | 88.8% | 95.2 | 109 | 103% | 117% | 104% | 100% | 105%
COc1cc(/C=N\NC(=O)c2ccc3nc(-c4ccc(Br)cc4)[nH]c3c2)cc(OC)c1OC | 37.9% | 10.7% | 45.6 | 119 | 74.1% | 68.3% | 57.9% | 38% | 95.9%
CS(=O)(=O)c1ccc(/C(=N/N=C(N)N)c2ccc(Cl)cc2)cc1 | 35.1% | 101% | 103 | 99.7 | 98.4% | 87.2% | 85.6% | 91.8% | 102%
O=C(COc1ccc(/C=C2\C(=O)Nc3cc(Cl)ccc32)cc1)Nc1ccc(Cl)cc1 | 54.8% | 60.4% | 63.4 | 67.7 | 66.5% | 87.1% | 73.3% | 79.1% | 66.8%
Cc1ccc(-c2nc(SCC(=O)c3ccccc3)nc(Nc3ccc(S(N)(=O)=O)cc3)c2C#N)cc1 | 56.9% | 65.4% | 34.6 | 97.3 | 24.3% | 107% | 86.3% | -0.186% (active) | 81.7%
